{
  "source": "the supplement of paper PMC4683952",
  "note": "Counter-ions that a name gives are not always drawn. Out of some 1,200 compounds screened, about 50 (4%) showed activity. The sample holds actives, similar compounds and a random draw of the others, so the mix is not that of the screen. Values without a mark were called inactive. No stated cut-off is given here; in the data, all actives reach 1.3 or more but so do some inactives.",
  "data": [
    {"test_system": "Lgr5 (MarsCy1-Lgr5-EGFP, U2OS)", "assay": "cell-surface Lgr5 expression (SCi1 fluorescence, background-subtracted) relative to WT DMSO (fold of DMSO control); higher = more Lgr5 at the plasma membrane, active = hit call of the paper", "details": "U2OS MarsCy1-Lgr5-EGFP stable; treatment time: overnight; 16 µM; library: Johns Hopkins Clinical Compound Library", "values": [
      {"smiles": "COc1cc(C2c3cc4c(cc3C(O)C(CO)C2C(=O)O)OCO4)cc(OC)c1OC.COc1cc(C2c3cc4c(cc3C(O)C(CO)C2C(=O)O)OCO4)cc(OC)c1OC.COc1cc(C2c3cc4c(cc3C(O)C3COC(=O)C23)OCO4)cc(OC)c1OC.COc1cc(C2c3cc4c(cc3C(O)C3COC(=O)C23)OCO4)cc(OC)c1OC", "note": "(stereo unspecified) [Podophyllum resin]", "cell-surface Lgr5 expression": "1.55 (active)"},
      {"smiles": "CC(N)C(O)c1ccccc1", "note": "(stereo unspecified) [Norephedrine Hydrochloride (Phenylpropanolamine)]", "cell-surface Lgr5 expression": 1.19},
      {"smiles": "C=C[C@H]1CN2CC[C@H]1C[C@@H]2[C@@H](O)c1ccnc2ccccc12", "note": "[Cinchonine sulfate]", "cell-surface Lgr5 expression": 1.25},
      {"smiles": "CCN(CC)C(=O)N[C@H]1C=C2c3cccc4[nH]cc(c34)C[C@H]2N(C)C1", "note": "[Lisuride]", "cell-surface Lgr5 expression": 1.1},
      {"smiles": "[S]=[Sb][S][Sb]=[S]", "note": "[Antimony (III) sulfide]", "cell-surface Lgr5 expression": 1.26},
      {"smiles": "NC(=O)CN1CC(O)CC1=O", "note": "(stereo unspecified) [Oxiracetam]", "cell-surface Lgr5 expression": "1.36 (active)"},
      {"smiles": "COc1ccc(O)c(C(C)(C)C)c1.COc1ccc(O)cc1C(C)(C)C", "note": "[Butylated hydroxyanisole]", "cell-surface Lgr5 expression": 1.15},
      {"smiles": "C=CCN1C[C@H](C(=O)N(CCCN(C)C)C(=O)NCC)C[C@@H]2c3cccc4[nH]cc(c34)C[C@H]21", "note": "[Cabergoline]", "cell-surface Lgr5 expression": 0.958},
      {"smiles": "ClC1=C(Cl)C2(Cl)C(CBr)CC1(Cl)C2(Cl)Cl", "note": "(stereo unspecified) [Bromocyclen]", "cell-surface Lgr5 expression": 1.24},
      {"smiles": "C[C@]12Cc3c[nH]nc3C[C@@H]1CC[C@@H]1[C@@H]2CC[C@@]2(C)[C@H]1CC[C@]2(C)O", "note": "[Stanozolol]", "cell-surface Lgr5 expression": 1.03},
      {"smiles": "C[C@]12CCC(=O)C(O)=C1CC[C@@H]1[C@@H]2CC[C@]2(C)C(=O)CC[C@@H]12", "note": "[Formestane (4-Androsten-4-ol-3,17-dione)]", "cell-surface Lgr5 expression": 1.18},
      {"smiles": "C=C1C[C@@H]2[C@H](CC[C@]3(C)C(=O)CC[C@@H]23)[C@@]2(C)C=CC(=O)C=C12", "note": "[Exemestane]", "cell-surface Lgr5 expression": 1.48},
      {"smiles": "C[C@]12CC[C@H](O)CC1=CC[C@@H]1[C@@H]2CC[C@]2(C)C(=O)CC[C@@H]12", "note": "[Prasterone (DHEA, dehydroepiandrosterone)]", "cell-surface Lgr5 expression": "1.33 (active)"},
      {"smiles": "C[C@]12CC[C@H](O)CC1=CC[C@@H]1[C@@H]2CC[C@]2(C)C(=O)CC[C@@H]12", "note": "[Prasterone (dehydroisoandrosterone)]", "cell-surface Lgr5 expression": 1.09},
      {"smiles": "C=CCN=C=S", "note": "[Allyl isothiocyanate]", "cell-surface Lgr5 expression": 0.99},
      {"smiles": "N[C@@H](Cc1ccc(N(CCCl)CCCl)cc1)C(=O)O", "note": "[Melphalan]", "cell-surface Lgr5 expression": 1.14},
      {"smiles": "CC(C)(C)NCC(O)c1ccccc1Cl", "note": "(stereo unspecified) [Tulobuterol]", "cell-surface Lgr5 expression": "1.42 (active)"},
      {"smiles": "CN(C)C(=O)Oc1cc(OC(=O)N(C)C)cc(C(O)CNC(C)(C)C)c1", "note": "(stereo unspecified) [Bambuterol]", "cell-surface Lgr5 expression": 1.21},
      {"smiles": "C1CN1c1nc(N2CC2)nc(N2CC2)n1", "note": "[Triethylenemelamine]", "cell-surface Lgr5 expression": 1.39},
      {"smiles": "[O-][n+]1ccccc1[S-].[O-][n+]1ccccc1[S-].[Zn+2]", "note": "[Pyrithione zinc (1-Hydroxypyridine-2-Thione Zinc Salt)]", "cell-surface Lgr5 expression": 0.923},
      {"smiles": "CN1C[C@H](C(=O)N[C@]2(C)O[C@@]3(O)[C@@H]4CCCN4C(=O)[C@H](Cc4ccccc4)N3C2=O)C[C@@H]2c3cccc4[nH]cc(c34)C[C@H]21", "note": "[Dihydroergotamine methanesulfonate]", "cell-surface Lgr5 expression": 0.612}
    ]}
  ]
}
